Experimental data as given in PubChem BioAssay (NCI).
“And” between values parts separate entries of the source, which are not always exact repeats. Equal entries are not always repeated. About 79,000 compounds went through this panel and 15% of them were active in at least one assay; those are over-represented in the sample as a whole. Some structures have more than one record in an assay (separate samples or runs), and their calls can disagree. The source made the active and inactive calls. Rule as the data show it: active = growth inhibition above about 70%; inactive = the rest.

Columns and labels:
[1] = NCI Yeast Anticancer Drug Screen. Data for the rad52 strain (AID 147);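 also: 0% = growth of vehicle-treated control cultures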; conditions: S. cerevisiae rad52 mutant growth inhibition, stronger effect = higher value
Procedure, shortened: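 Here a repair-compromised yeast strain receives each compound; its growth is then quantified and normalised to vehicle-only controls.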

[2] = NCI Yeast Anticancer Drug Screen. Data for the wt1 strain (AID 149);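 also: 0% = growth of vehicle-treated wt1 cultures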; conditions: S. cerevisiae wt1 strain (SPY 50644) growth inhibition, stronger effect = higher value
Procedure, shortened: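 Vehicle-normalised growth inhibition; strain wt1; compound exposure.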

[3] = NCI Yeast Anticancer Drug Screen. Data for the rad50EPP+ strain (AID 151);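 also: 0% = growth of vehicle-treated control cultures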; conditions: S. cerevisiae rad50 mutant strain, stronger effect = higher value
Procedure, shortened: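 Read-out is yeast growth inhibition relative to vehicle; cells used were the rad50EPP+ strain.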

[4] = NCI Yeast Anticancer Drug Screen. Data for the mgt1 strain (AID 153); conditions: S. cerevisiae mgt1 mutant growth inhibition, stronger effect = higher value
Procedure, shortened: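 Measured: inhibition of mgt1 yeast growth by compound, normalized to vehicle-treated cultures.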

[5] = NCI Yeast Anticancer Drug Screen. Data for the rad50 strain (AID 155);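 also: 0% = growth of vehicle-only cultures of the same strain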; conditions: S. cerevisiae rad50 strain growth inhibition, stronger effect = higher value
Procedure, shortened: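 A DNA repair-deficient yeast mutant serves as the test organism; compound-induced growth inhibition is calculated against vehicle-treated cells.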

[6] = NCI Yeast Anticancer Drug Screen. Data for the mec2-1 strain (AID 157); conditions: S. cerevisiae mec2-1 strain, stronger effect = higher value
Procedure, shortened: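 Using mec2-1 yeast: add compound, measure growth, express inhibition versus vehicle-treated cultures.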

[7] = NCI Yeast Anticancer Drug Screen. Data for the rad14 strain (AID 159);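 also: 0% = growth of vehicle-treated control cultures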; conditions: S. cerevisiae rad14 strain growth inhibition, stronger effect = higher value
Procedure, shortened: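 Vehicle-treated cultures served as the baseline for growth inhibition of a DNA repair-mutant yeast strain exposed to each compound.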

[8] = NCI Yeast Anticancer Drug Screen. Data for the sgs1 mgt1 strain (AID 161);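 also: 0% = growth of cultures given vehicle only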; conditions: S. cerevisiae sgs1 mgt1 strain, stronger effect = higher value
Procedure, shortened: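 Compounds are added to genetically altered yeast, and growth is compared with cultures given vehicle alone to give percent inhibition.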

[9] = NCI Yeast Anticancer Drug Screen. Data for the CLN2oe strain (AID 163);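 also: 0% = growth of vehicle-only control cultures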; conditions: S. cerevisiae CLN2oe strain, stronger effect = higher value
Procedure, shortened: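 Whole-cell yeast growth assay. A strain engineered for altered cell-cycle control received compound, and inhibition relative to vehicle-treated cultures was recorded.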

[10] = NCI Yeast Anticancer Drug Screen. Data for the cln2 rad14 strain (AID 165);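 also: 0% = growth equal to vehicle treated cultures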; conditions: S. cerevisiae cln2 rad14 strain, stronger effect = higher value
Procedure, shortened: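 Yeast strain cln2 rad14, bearing defects in cell cycle control and DNA repair, serves as the test system; values reflect growth inhibition compared with vehicle.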

[11] = NCI Yeast Anticancer Drug Screen. Data for the bub3 strain (AID 167); conditions: S. cerevisiae bub3 mutant strain, stronger effect = higher value
Procedure, shortened: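 Inhibition values come from growth of compound-treated mutant yeast normalised to vehicle-treated controls.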

[12] = NCI Yeast Anticancer Drug Screen. Data for the wt2 strain (AID 169);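 also: 0% = growth of vehicle-treated yeast cultures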; conditions: S. cerevisiae wt2 strain growth inhibition, stronger effect = higher value
Procedure, shortened: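 Treated yeast vs. vehicle-treated yeast: growth inhibition determined.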

[13] = NCI Yeast Anticancer Drug Screen. Data for the mlh1 strain (AID 171);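 also: 0% = growth of vehicle-treated control cultures of the same strain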; conditions: S. cerevisiae mlh1 strain growth inhibition, stronger effect = higher value
Procedure, shortened: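 A yeast strain with a defined genetic lesion serves as the test organism. Cultures receive compound or vehicle, and growth is measured.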

[14] = NCI Yeast Anticancer Drug Screen. Data for the sgs1 strain (AID 173);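 also: 0% = growth of vehicle-only control cultures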; conditions: S. cerevisiae sgs1 mutant, stronger effect = higher value
Procedure, shortened: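 A genetically defined yeast mutant is incubated with the test compound, and its growth is compared to that of the same strain given vehicle.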

[15] = NCI Yeast Anticancer Drug Screen. Data for the mlh1 rad18 strain (AID 175); conditions: S. cerevisiae mlh1 rad18 strain growth inhibition, stronger effect = higher value
Procedure, shortened: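 Steps: expose repair-defective yeast to compound; measure growth; express inhibition against vehicle-treated controls.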

[16] = NCI Yeast Anticancer Drug Screen. Data for the rad18 strain (AID 177); conditions: S. cerevisiae rad18 mutant growth inhibition, stronger effect = higher value
Procedure, shortened: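 Measured value is growth inhibition of a yeast strain bearing a DNA repair alteration, referenced to vehicle-treated cells.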

[17] = at 5.0 µM (retest, dose inferred, filed as 0.5)
[18] = at 50.0 µM (retest, dose inferred, filed as 5.0)

Measured: growth inhibition

Cc1cc(N(CCOS(C)(=O)=O)CCOS(C)(=O)=O)ccc1C=Nc1ccc(-c2csc(-c3ccccc3)n2)c(Cl)c1
inactive: [1]; at 1.2 µM 14% | [1]; at 3.7 µM 57% | [2]; at 1.2 µM -26% | [2]; at 3.7 µM -8% | [2]; at 11.0 µM 56% | [3]; at 1.2 µM 3% | [3]; at 3.7 µM -1% | [3]; at 11.0 µM 13% | [3]; at 33.0 µM 62% | [4]; at 1.2 µM 13% | [4]; at 3.7 µM 43% | [5]; at 1.2 µM 2% | [5]; at 3.7 µM 28% | [5]; [17] 53% and 4% | [6]; at 1.2 µM -2% | [6]; at 3.7 µM 30% | [6]; [17] 51% and -1% | [7]; at 1.2 µM 4% | [7]; at 3.7 µM 53% | [8]; [17] 20% and 8% | [9]; at 1.2 µM 36% | [9]; at 3.7 µM 37% | [10]; [17] 29% and -6% | [11]; at 1.2 µM 0% | [11]; at 3.7 µM 20% | [11]; [17] 18% and 0% | [12]; at 1.2 µM -4% | [12]; at 3.7 µM 4% | [13]; at 1.2 µM -1% | [13]; at 3.7 µM 25% | [14]; at 1.2 µM 10% | [14]; at 3.7 µM 22% | [16]; at 1.2 µM 58%
active: [1]; at 11.0 µM 90% | [1]; at 33.0 µM 96% | [1]; at 100.0 µM 84% | [2]; at 33.0 µM 98% | [2]; at 100.0 µM 92% | [3]; at 100.0 µM 85% | [4]; at 11.0 µM 81% | [4]; at 33.0 µM 98% | [4]; at 100.0 µM 92% | [5]; at 11.0 µM 78% | [5]; at 33.0 µM 96% | [5]; [18] 96% and 94% | [5]; at 50.0 µM 93.2% | [5]; at 100.0 µM 91% | [6]; at 11.0 µM 85% | [6]; at 33.0 µM 97% | [6]; [18] 97% | [6]; at 50.0 µM 97.1% | [6]; at 100.0 µM 92% | [7]; at 11.0 µM 91% | [7]; at 33.0 µM 97% | [7]; at 100.0 µM 91% | [8]; at 50.0 µM 82.8% and 96.2% | [9]; at 11.0 µM 79% | [9]; at 33.0 µM 98% | [9]; at 100.0 µM 92% | [10]; at 50.0 µM 82.8% and 92.5% | [11]; at 11.0 µM 76% | [11]; at 33.0 µM 97% | [11]; at 50.0 µM 81.4% and 94% | [11]; at 100.0 µM 92% | [12]; at 11.0 µM 72% | [12]; at 33.0 µM 97% | [12]; at 100.0 µM 92% | [13]; at 11.0 µM 80% | [13]; at 33.0 µM 97% | [13]; at 100.0 µM 90% | [14]; at 11.0 µM 82% | [14]; at 33.0 µM 97% | [14]; at 100.0 µM 92% | [15]; [18] 95% and 96% | [15]; at 50.0 µM 95.2% | [16]; at 3.7 µM 83% | [16]; at 11.0 µM 94% | [16]; at 33.0 µM 97% | [16]; at 100.0 µM 89%
-19% (inactive) and 95% (active): [11]; [18]
86% (active) and 5% (inactive): [15]; [17]
5% (inactive) and 97% (active): [8]; [18]
-5% (inactive) and 95% (active): [10]; [18]
